Compound activity: PubChem BioAssay, National Center for Advancing Translational Sciences (NCATS)
The list is not random: actives were taken first. Their share in the collection is about 6.2%.
KB-V1 MDR tox – KB-V1 MDR subline cytotoxicity; Potency, µM (titrated, usually from 46.1 µM), usual class: cytotoxic; AID 1347076; 400,000 tested, 3.4% active; KB-V1 MDR cells viability, CellTiter-Glo, 72 h; note: % is set by controls: 0 for no effect and ±100 for the full control effect; nearly all actives have a fitted effect of over 60% in size
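KB-V1, DMEM (no phenol red) + 10% FBS; cpd pin-transferred, titration series; 72 h, 37 degrees C; CellTiter-Glo, luminescence. Data normalized, curve-fit.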
ATXN2 expr inh – ATXN2 expression inhibition; HEK-293 ATXN2-luciferase reporter, luminescence, 24 h; Potency, µM (top dose mostly 57 µM), without a hit: at the highest dose activity change, negative = inhibition, most hits filed as inhibitors; 360,000 tested, 0.72% active; note: % is set by controls: 0 for no effect and ±100 for the full control effect; nearly all actives have a fitted effect of over 55% in size
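ATXN2-luciferase reporter cells (luciferase flanked by upstream and downstream ATXN2 gene portions) were treated 24 h at 37 °C with compounds at up to 57 uM. SteadyGlo luminescence gave expression; GF-AFC fluorescence gave viability.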
HT1080 IDH1KD tx – kills HT-1080 cells with IDH1 knockdown. AID 686971. Potency, µM (series often up to 46.1 µM), inactives show top-dose activity, negative = toxicity, usual class: cytotoxic. HT-1080 IDH1 knockdown viability, ATP luminescence, 48 h. 360,000 tested, 2% active;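 note: 0% = DMSO wells and -100% = cell-free medium wells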
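Viability of IDH1-knockdown HT-1080 fibrosarcoma cells was assessed by CellTiter-Glo after 48 h at 37 °C with titrated compound; concentration-effect curves were classified by fit quality and response size.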
KB-3-1 tox – kills parental KB-3-1 adenocarcinoma cells | KB-3-1 viability, CellTiter-Glo ATP luminescence, 72 h | Potency, µM (top dose mostly 46.1 µM), usual class: cytotoxic | AID 1347075 | 400,000 tested, 1.4% active; note: % is set by controls: 0 for no effect and ±100 for the full control effect; nearly all actives have a fitted effect of over 60% in size
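Multi-concentration cytotoxicity screen in KB-3-1 cells grown in DMEM lacking phenol red with 10% FBS. After 72 h at 37 °C with compound, ATP-dependent luminescence was recorded.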
ATXN viability – cell viability loss in ATXN counter-screen; Potency, µM (titrated, usually from 56.7 µM), most hits filed as cytotoxic; S2 cells (HEK-293 line with an ATXN2-luciferase reporter) viability, CellTiter-Fluor protease fluorescence, 24 h; 400,000 tested, 0.49% active; AID 651635; note: nearly all actives have a fitted effect of over 40% in size
HT1080NT lethal – kills 2HG-producing HT-1080-NT fibrosarcoma cells; HT-1080-NT fibrosarcoma viability, CellTiter-Glo ATP luminescence, 48 h; Potency, µM (highest dose often 46.1 µM), for the others: at the highest dose activity, negative = less viability, actives largely listed as cytotoxic; 360,000 tested, 1.6% active; AID 686970;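 note: NT is the 2HG producing partner of a matched IDH1 knockdown line; 0% = DMSO-treated cells and -100% = media-only wells without cells; nearly all actives have a fitted effect of over 55% in size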
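Luminescent CellTiter-Glo readout after 48 hours of compound exposure at 37 degrees C defined viability of HT-1080-NT cells. Activity was normalized to DMSO wells and cell-free media wells; concentration-response curves were fitted and assigned curve classes.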
Numbers without * were called inactive; i = inactive; ? = inconclusive; . = no result shown; [ ] = another dose, or the depositor's remark. Calls come from the whole dose curve; as a rule, active = well fitted curve in the direction sought with a large enough effect; inconclusive = small, poorly fitted or top-dose-only effect, or another doubt; inactive = no such curve, though single readings can be large; an effect the other way counts as inactive or inconclusive. Potency is the fitted concentration of half-maximal effect.

SMILES | KB-V1 MDR tox | ATXN2 expr inh | HT1080 IDH1KD tx | KB-3-1 tox | ATXN viability | HT1080NT lethal
COC(=O)C1=C(C)N(Cc2ccccc2)C(=NCCc2c[nH]c3ccccc23)N[C@H]1c1cccc(F)c1 | ? | ? | -25.2% | ? | 22.4µM* | ?
COc1cc(=O)n2c(c1C(=O)NC(C)c1ccco1)CCN(Cc1ccccc1C(F)(F)F)CC2 (centres undefined) | . | . | . | . | i | .
CC(=O)c1c(C(C)=O)c(C)n(Cc2ccccc2)c1C | 20.6µM* | -17.6% | -3.6% | i | i | 3.9%
COCCC1CCCCN1Cc1nc(N2CCCC2)c2cc(OC)c(OC)cc2n1 (centres undefined) | . | . | . | . | i | .
Nc1ncnc2c1ncn2[C@@H]1O[C@H](COP(=O)(O)O)[C@@H](O)[C@@H]1O | . | . | . | . | i | .
O=S(=O)(CC(CN1CCCCC1)N1CCCCC1)c1ccc2ccccc2c1 (centres undefined) | ? | -20.2% | ? | 6.51µM* | i | ?
Oc1cccc(NC(=S)N=Nc2c(O)[nH]c3ccc(Br)cc23)c1 | i | -24.5% | 20.6µM* | ? | i | ?
CSc1ccccc1NC(=O)CSCc1ccc(Br)cc1 | 20.6µM* | 6.2% | 15.6% | i | i | 8.2%
CCOC(=O)c1c(NC(=O)c2ccco2)sc(C(=O)N2CCCC2)c1C | 2.31µM* | 0.8% | 2.1% | i | i | 6.0%
CCC1CN(C(=O)Nc2cc(OC)cc(OC)c2)c2ccccc2S1 (centres undefined) | i | 2.7% | . | i | i | .
COc1ccc(CNC(=O)CCn2cccn2)cc1 | i | 21.9% | . | i | i | .
C=C(C)C(=O)Oc1ccc(N=Nc2ccc(C)cc2)ccc1=O | ? | ? | 23.1µM* | i | 31.6µM* | ?
COc1cc2nc3n(c(=O)c2cc1OC)-c1cc2ccccc2cc1C(=O)NC3CC(C)C (centres undefined) | ? | ? | ? | 18.4µM* | ? | -14.7%
O=C(Nc1cc(N2CCOCC2)ncn1)c1ccc(F)cc1 | i | ? | -25.6% | 16.4µM* | i | -5.6%
CC1CCCCC1n1c(=S)[nH]c2ccccc2c1=O (centres undefined) | i | -6.3% | 11.2µM* | i | i | 12.6µM*
O=C(CSC1=NS(=O)(=O)c2ccccc21)Nc1ccccc1 | i | -0.5% | -1.7% | 14.6µM* | i | -1.8%
Oc1cc(Nc2cccnc2)cc2cccnc12 | i | ? | . | 20.6µM* | ? | .
COc1ccc(N2C(=O)C(CC(=O)Nc3ccc(F)cc3)N(Cc3ccc4c(c3)OCO4)C2=O)cc1 (centres undefined) | i | 7.5% | . | i | i | .
Cc1c(C(=O)N2CCCCC2)sc2ncnc(NCCc3ccccn3)c12 | . | . | . | . | i | .
CCN(CC)S(=O)(=O)c1ccc2c(c1)c(=O)c(C(=O)N1CCN(c3cc(C)ccc3C)CC1)cn2C | i | -5.3% | . | i | i | .
Cc1ccccc1OCCN1CCC(Cc2ccccc2)CC1 | i | . | -1.6% | i | ? | -6.7%
O=C(N/N=C\c1c(O)ccc2ccccc12)c1ccc(O)cc1 | i | ? | ? | i | ? | ?
Cc1ccc2nc(SCc3nc(-c4ccccc4C)no3)[nH]c2c1 | ? | -29.2% | . | i | i | .
CC(C)(C)OC(=O)CNC(=O)c1[nH]cnc1C(=O)Nc1ccc(CNC(=O)OC(C)(C)C)cc1 | ? | 31.6µM* | 20.6µM* | ? | ? | ?
CC(=O)n1cc(Nc2ccccc2C(=O)O)c2ccccc21 | ? | 2.8% | 17.2% | i | i | 3.8%
SMILES | KB-V1 MDR tox | ATXN2 expr inh | HT1080 IDH1KD tx | KB-3-1 tox | ATXN viability | HT1080NT lethal
CCCN(c1ccc(OCC)cc1)S(=O)(=O)c1ccc2c(c1)NC(=O)CO2 | 1.64µM* | -0.8% | -15.4% | ? | i | -3.7%
O=C(Nc1ccc2c(c1)OCO2)C1Cc2c(-c3ccc(Cl)cc3)ccnc2O1 (centres undefined) | i | ? | ? | i | ? | 23.1µM*
CO/N=C/C(=N\Nc1ccc(OC)cc1)C(=O)c1ccc(F)cc1 | i | -21.9% | ? | i | ? | 17.7%
COc1ccc(NC(=O)CCCn2c(=O)c3sccc3n(Cc3ccc(C)cc3)c2=O)cc1 | i | -23.2% | -21.5% | i | i | -12.1%
O=C(Nc1ccc(N2CCOCC2)nc1)c1ccc(C(F)(F)F)cc1 | 8.2µM* | -17.5% | -19.8% | ? | i | -16.4%
CN(CC(=O)Nc1cccc(F)c1)C(=O)c1ccc(OCc2ccccc2)cc1 | i | . | -10.0% | i | i | -6.4%
Oc1ccc(NC(=S)N=Nc2c(O)[nH]c3ccc(Br)cc23)cc1 | ? | ? | 20.6µM* | i | ? | ?
Cc1ccccc1S(=O)(=O)Nc1nc2ccccc2nc1N1CCc2ccccc2C1 | 20.6µM* | 28.0% | -18.8% | i | i | -9.3%
O=c1cc(-c2ccccc2)oc2ccc3ccccc3c12 | 20.6µM* | . | -2.1% | i | i | -15.9%
COC(=O)c1cccc(NC(=O)/C=C/c2ccc3c(c2)OCO3)c1 | ? | ? | ? | 5.8µM* | i | ?
CCCCNC(=O)c1nc(-c2cccs2)oc1-c1ccc(Cl)cc1 | ? | . | 27.1% | i | . | 24.6%
c1csc(Cn2c(-c3cccs3)nc3ccccc32)c1 | 20.6µM* | 2.4% | -10.8% | ? | i | 0.9%
COc1ccc(-c2nc3ccccc3s2)cc1NC(=O)c1ccc(C#N)cc1F | i | 5.1% | . | i | i | .
CN1CCN(C(c2cccc(Br)c2)c2sc3nc(-c4ccco4)nn3c2O)CC1 (centres undefined) | i | -7.7% | . | i | i | .
Cc1nc([N+](=O)[O-])c(Sc2nc3ccccc3[nH]2)n1Cc1ccccc1 | i | -5.3% | 5.7% | i | ? | 12.4%
Cc1cccc(-n2c3nc(=O)[nH]c(=O)c-3cc3c(Cl)cccc32)c1C | i | 8.9% | . | i | i | .
CC(=O)c1ccc(Nc2nc(C(N)CCc3ccccc3)cs2)cc1 (centres undefined) | i | ? | ? | i | ? | 20.6µM*
COc1ccc(-c2cnc(C)o2)cc1S(=O)(=O)Nc1c(C)cc(C)cc1C | i | -17.4% | . | i | ? | .
Cc1oc(-c2cccc(Cl)c2)nc1CN1CCC(C(=O)NC(C)C)CC1 | i | 4.6% | . | i | i | .
